Only some compounds are listed: those with a hit (about 2.9% of all), similar ones and a draw of the others.
DRD3 antagonist – blocks the human D3 dopamine receptor; P35462; D3R cells, DiscoveRx beta-arrestin luminescence, antagonist mode; active compounds read low; max response, negative = inhibition, %; actives 2.5% (n = 360,000); AID 652054; in the data active = max response below about -50%; inconclusive = no clear call, values can overlap the other calls; also: % is scaled to controls: 0 for no effect and ±100 for the full control effect
Target sequence (P35462 whole entry, looked up): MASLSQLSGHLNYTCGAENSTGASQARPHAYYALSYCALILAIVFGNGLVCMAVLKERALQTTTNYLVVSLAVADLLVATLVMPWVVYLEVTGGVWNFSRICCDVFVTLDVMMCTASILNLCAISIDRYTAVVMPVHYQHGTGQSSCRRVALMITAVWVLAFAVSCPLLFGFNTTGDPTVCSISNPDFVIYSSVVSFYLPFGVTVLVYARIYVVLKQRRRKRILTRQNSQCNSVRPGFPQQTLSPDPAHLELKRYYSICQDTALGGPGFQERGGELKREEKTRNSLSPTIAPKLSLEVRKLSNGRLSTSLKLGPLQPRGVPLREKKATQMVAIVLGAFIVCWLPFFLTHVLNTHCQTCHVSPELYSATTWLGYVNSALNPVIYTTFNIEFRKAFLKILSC
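Cells expressing the human receptor were seeded at 1500 cells/well, incubated overnight at 37 degrees C in 5% CO2, then exposed to library compounds with dopamine controls for 90 minutes at 37 degrees C before luminescent detection.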
a7 integrin act – activators of alpha7 integrin expression for muscular dystrophy | AID 624291 | alpha7betagal myoblasts, beta-gal FDG fluorescence, 48 h | Potency, µM (top dose mostly 38.3 µM), for inactives: at the top dose activation, actives largely listed as activators | actives 0.064% (n = 350,000); active = well fitted activation curve with a large enough effect; inconclusive = small, poorly fitted or top-dose-only effect; inactive = no such curve, though single readings can be large or run the other way;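 also: potency is read from the fitted curve at half-maximal effect; 100% = response of the positive control SU9516; nearly all actives have a fitted effect of over 60% in size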
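alpha7betagal+/- myoblasts (passage 13, 250/well) treated 48 h at 37C with compounds at 1:260 dilution of DMSO stock. Lysed, then beta-galactosidase activity read as FDG fluorescence (ex 480/em 540) after 30 min, with pre-read for autofluorescence.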
D3 ag – agonists of human D3 dopamine receptor. P35462. D3R DiscoveRx beta-arrestin cells, luminescence, 90 min. max activation, %. actives 0.58% (n = 410,000); in the data active = max activation above about 30%; also: 0% is about no effect
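Agonist mode: compounds and dopamine controls were applied to plated cells for 90 min at 37 degrees C after an overnight attachment at 1500 cells/well. Luminescent read-out followed 30 - 60 minutes at room temperature with DiscoveRx detection reagent.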
Numbers without * were called inactive; ? = inconclusive; . = no result shown; + = active, no number; [ ] = dose if it differs, or a comment.

SMILES | DRD3 antagonist | a7 integrin act | D3 ag
O=Nc1c(O)n(Cc2ccc(Cl)cc2Cl)c2ccccc12 | -92* | -25% | 1
O=C(O[C@@H]1OC2COC(=O)c3cc(O)c(O)c(O)c3-c3c(cc(O)c(O)c3O)C(=O)O[C@@H]([C@H]1O)[C@@H]2O)c1cc(O)c(O)c(O)c1 | 17 | -35% | 32*
Oc1ccc(C=NNc2ccccn2)c(O)c1 | -61* | -3% | 1
COc1ccccc1CCN=C(N)NS(=O)(=O)c1cc(F)ccc1F | 15 | 16% | 2
O=C(Nc1cc(C(F)(F)F)ccc1N1CCOCC1)c1n[nH]c(=O)c2ccccc12 | 35 | -10% | 0
O=C1c2ccccc2NC(c2ccc3c(c2)OCO3)N1O (centres undefined) | -57* | -13% | -19
O=C(CCOc1ccccc1)N1CCN(c2ccc(O)cc2)CC1 | 2 | -49% | 11
O=C(NC1CCN(Cc2ccccc2)CC1)c1ccccc1Cl | ? | 28% | -6
O=C(NCCCNCc1ccccc1)/C(=N\O)c1ccccc1 | -19 | 14% | -4
Cc1ccc(CNC(C)c2ccccc2)cc1 (centres undefined) | -55* | 6% | -8
COc1cc(F)c(S(=O)(=O)N2CCOc3ccccc32)cc1OC | -2 | 10% | -6
CC(C)C[C@H]1C(=O)N2CCC[C@H]2[C@]2(O)O[C@](NC(=O)[C@@H]3C=C4c5cccc6[nH]c(Br)c(c56)C[C@H]4N(C)C3)(C(C)C)C(=O)N12 | . | . | 39*
CCOC(=O)Cc1csc(NC(=O)Cn2cnc3c2c(=O)n(C)c(=O)n3C)n1 | -16 | 19% | -9
CSc1nc2ccccc2n1C(=O)NC1CCCCC1 | ? | 11% | 8
COC(=O)Oc1ccc(/C=N/NC(=O)CN(c2ccccc2Cl)S(C)(=O)=O)cc1OC | 0 | 25% | -7
CCN1CCN(CCOc2ccc(Br)cc2C)CC1 | ? | -51% | -26
CCOCCCNC(=O)C(c1ccc(Cl)cc1)N1CCN(c2ccccc2)CC1 (centres undefined) | -27 | 16% | -6
O=C(OCCN1CCN(c2ncc(C(F)(F)F)cc2Cl)CC1)c1ccc(F)cc1 | ? | -3% | -20
Cc1cccc(-n2c(O)c(C=Nc3ccc(O)cc3)c3ccccc3c2=O)n1 | -4 | -8% | 6
C/C(Nc1ccccc1C(F)(F)F)=C1/CCOC1=O | -10 | 18% | -6
O=C(/C=C/C=C/c1ccccc1)CC1(O)C(=O)N(CCc2ccccc2)c2ccccc21 (centres undefined) | -19 | -24% | 3
COc1ccc(CN(C)C(=O)c2cccc(NC(=O)CC3SC(N4CCCCC4)=NC3=O)c2)c(OC)c1 (centres undefined) | 34 | -68% | 12
O=C(CCCCCn1c(=S)[nH]c2cc3c(cc2c1=O)OCO3)N1CCN(c2ccccc2)CC1 | 4 | ? | -15
Cc1ccc(C(=O)Nc2cc(-c3cn4cccnc4n3)ccc2C)cc1C | . | . | -3
Cc1cc(Cl)cc(C)c1OCCCCN1CCOCC1 | -58* | 10%[7.66 µM] | -16
SMILES | DRD3 antagonist | a7 integrin act | D3 ag
CC(C)c1ccccc1OCCCCCNCCO | -52* | 0% | -21
OC(COCc1ccccc1)CN1CCN(Cc2ccc3c(c2)OCO3)CC1 (centres undefined) | -20 | 16% | -13
COc1ccc(Cc2n[nH]c(=S)o2)cc1 | -20 | 22% | -6
COc1cc(C(=S)N2CCCC2)cc(OC)c1O | 8 | -2% | 26
NNCCc1ccccc1 | -113* | . | -21
COc1ccc(-c2cc([N+](=O)[O-])ccc2OCC(=O)N(C)CC(=O)Nc2ccc(C)cc2)cc1 | ? | -41% | -8
COc1ccc(C(=O)O)nc1C | 6 | -8% | 2
CCN(Cc1nc2ccccc2c(=O)[nH]1)C(=O)c1cc2c(s1)CCCCC2 | 14 | -32% | 3
CCC(=O)c1c[nH]c(C(=O)NCc2cccnc2)c1 | -22 | ? | -10
Cc1n[nH]c(=O)c2c(NC(=O)COC(=O)c3cc(F)cc(F)c3)oc(C)c12 | 5 | -5% | 0
CCC(C)c1ccccc1OCCOCCN1CCCC1 (centres undefined) | -52* | -45% | -25
O=C(NCCc1ccccc1)c1ccc(CS(=O)(=O)c2ccc(Br)cc2)o1 | 2 | ? | 2
O=C(NCCCN1CCN(c2ccccc2F)CC1)Nc1ccccc1[N+](=O)[O-] | -89* | 14% | 5
Cc1cccc(C)c1NC(=O)c1ccc2sc([C@@H]3O[C@H](CO)[C@H](O)[C@H](O)[C@H]3O)nc2c1 | -52* | . | -8
CCOc1nc(Oc2cccc(C(=O)O)c2)nc(Oc2cccc(C(=O)O)c2)n1 | -14 | 15% | 1
O=C(NCc1ccc(F)cc1)c1cc2c(=O)n3ccccc3nc2s1 | . | . | -20
COC(=O)c1ccc(CNS(=O)(=O)c2ccc3ccccc3c2)cc1 | 10 | 2% | -31
COc1cccc(N2CCN(CC(=O)Nc3ccccc3C(=O)NCc3ccccc3)CC2)c1 | 13 | 5% | 16
